Most compounds without a hit are left out; they make up all but 1.2% or so of the library.
RGS4-Gao reg: human RGS4-Galphao interaction regulation | Multiplexed bead flow cytometry, RGS4-Galphao binding; actives lie on both sides | binding response (% of control), % at 10 µM | 220,000 compounds, 0.33% hits | P09471 | AID 1415; in the data active = binding response below about 49% or above about 150%; inactive = in between;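 note: fluorescent Galphao activated with aluminum fluoride binding bead-coupled RGS4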
Target sequence (P09471 whole entry, looked up): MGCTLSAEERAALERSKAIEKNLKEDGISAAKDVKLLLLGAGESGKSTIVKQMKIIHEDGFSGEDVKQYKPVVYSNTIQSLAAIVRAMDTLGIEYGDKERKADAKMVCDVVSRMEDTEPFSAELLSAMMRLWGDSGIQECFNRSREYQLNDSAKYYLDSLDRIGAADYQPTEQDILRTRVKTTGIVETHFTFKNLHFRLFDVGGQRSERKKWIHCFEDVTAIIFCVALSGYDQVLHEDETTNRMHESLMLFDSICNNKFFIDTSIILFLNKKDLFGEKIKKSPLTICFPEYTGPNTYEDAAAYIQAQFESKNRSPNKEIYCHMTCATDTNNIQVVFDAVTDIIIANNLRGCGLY
Avidin bead fluor: compound fluoresces at 488/530 nm on avidin beads. compound fluorescence 488/530 nm, flow cytometry; stronger effect = higher value. fluorescence (KMESF) at 10 µM. 220,000 compounds, 0.38% hits. AID 1775; in the data active = fluorescence above about 47
RGS16-Gao: RGS16-Galphao interaction regulator (human) | O15492+P09471 | bead-based flow cytometry RGS16-Galphao binding, fluorescence; actives lie on both sides | binding response (% of control), % at 10 µM | 220,000 compounds, 0.38% hits | AID 1441;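 note: Galphao activated by GDP with aluminum fluoride before binding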
RGS8-Gao reg: regulators of human RGS8-Galphao interaction | P09471 | multiplexed bead flow cytometry, RGS8-Galphao binding; actives lie on both sides | 220,000 compounds, 0.34% hits | response (percent of control binding), % at 10 µM; in the data active = response below about 60% or above about 140%; inactive = in between;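 note: Galphao activated as the GDP aluminium fluoride complex binding bead-coupled RGS8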
RGS7-Gao reg: modulates binding of RGS7 to human Galphao; P09471; Multiplexed bead flow cytometry; actives lie on both sides; binding response (% of control), % at 10 µM; 220,000 compounds, 0.35% hits; AID 1439; in the data active = binding response below about 49% or above about 150%; inconclusive = no clear call, values can overlap the other calls; inactive = in between;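 note: fluorescent Galphao held in activated GDP-AlF4 state binding bead-coupled RGS7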
GSH bead fluor: GSH bead compound fluorescence profile. fluorescence (KMESF) at 10 µM. GSH beads flow cytometry, compound fluorescence 488/530 nm; stronger effect = higher value. AID 1776. 190,000 compounds, 0.25% hits; in the data active = fluorescence above about 89;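 note: glutathione beads carrying GST-tagged Bcl family fusion proteins plus one bare bead set; values are compound well signal with DMSO vehicle wells as background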
RGS4-Gao HTS: modulates binding between human RGS4 and Galphao | 1,600 compounds, 99% hits | RGS4–Galpha-o binding response, % at 10 µM | shares compounds with RGS16-Gao | multiplexed bead flow cytometry, RGS–Galpha-o binding;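 note: fluorescently labeled Galpha-o bound to GDP with aluminium fluoride binding biotinylated RGS beads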
Avidin counter: interferes with biotinylated probe binding to avidin beads; shares compounds with RGS16-Gao; streptavidin beads, fluorescein-biotin binding, flow cytometry; inhibition, % at 10 µM; 1,700 tested, under 10 active;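 active = inhibition above 50%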;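 note: median green fluorescence of gated singlet beads compared with DMSO control wells; 0% = DMSO wells and 100% = complete loss of bead fluorescence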
RGS8-Gao single: RGS8-Galphao interaction regulation, single point confirmation | shares compounds with RGS16-Gao | bead-based flow cytometry RGS8-Galphao binding, fluorescence; actives lie on both sides | binding response (% of control), % at 10 µM | 1,700 compounds, 3% hits; in the data active = binding response below about 72% or above about 130%; inactive = in between;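 note: Galphao activated as GDP AlF4 complex before binding bead RGS8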
RGS7-Gao single: confirmation of regulators of human RGS7-Galphao interaction | shares compounds with RGS16-Gao | bead-based flow cytometry RGS7-Galphao binding; actives lie on both sides | response (percent of control binding), % at 10 µM | 1,700 compounds, 7.8% hits; in the data active = response below about 75% or above about 130%; inactive = in between;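 note: fluorescent Galphao activated with GDP and aluminum fluoride binding bead-coupled RGS7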
RGS16-Gao single: RGS16-Galphao interaction regulation, single point confirmation | response (% of control binding), % at 10 µM | 1,700 compounds, 4% hits | AID 1838 | shares compounds with RGS16-Gao | bead-based flow cytometry, RGS16-Galphao binding; actives lie on both sides; in the data active = response below about 74% or above about 130%; inactive = in between;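 note: Galphao activated as the GDP aluminium fluoride complex binding bead-coupled RGS16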
RGS4-Gao single: RGS4-Galphao interaction regulation, single point confirmation. shares compounds with RGS16-Gao. RGS4-Galphao binding, multiplexed bead flow cytometry; actives lie on both sides. binding response (% of control), % at 10 µM. 1,700 compounds, 4% hits; in the data active = binding response below about 74% or above about 130%; inactive = in between
RGS19-Gao single: RGS19-Galphao interaction regulation, single point confirmation; shares compounds with RGS16-Gao; bead-based flow cytometry RGS19-Galphao binding; actives lie on both sides; response (percent of control binding), % at 10 µM; 1,700 compounds, 5% hits; AID 1841; in the data active = response below about 50% or above about 160%; inactive = in between;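 note: 100% = no compound control and 0% = blank background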
Target sequence (P09471 whole entry, looked up): as above
Target sequence (P49795 whole entry, looked up): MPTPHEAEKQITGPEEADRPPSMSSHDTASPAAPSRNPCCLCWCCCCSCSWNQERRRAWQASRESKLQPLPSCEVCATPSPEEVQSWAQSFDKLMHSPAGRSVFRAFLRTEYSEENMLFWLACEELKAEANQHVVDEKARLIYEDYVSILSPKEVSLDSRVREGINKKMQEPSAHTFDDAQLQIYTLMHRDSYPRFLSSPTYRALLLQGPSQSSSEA
Starred values were filed as active, the others as inactive; i = inactive; u = inconclusive; x = no result given; [ ] = another dose, or the depositor's remark. Unless noted, the rule behind the calls is not given here.

SMILES	RGS4-Gao reg	Avidin bead fluor	RGS16-Gao	RGS8-Gao reg	RGS7-Gao reg	GSH bead fluor	RGS4-Gao HTS	Avidin counter	RGS8-Gao single	RGS7-Gao single	RGS16-Gao single	RGS4-Gao single	RGS19-Gao single
FC(F)(F)c1nnc2ccc(N3CCCCCC3)nn12	149	6	x	173*[activator]	122	30	149*	-1	101	88	93	96	96
CCN(CC)c1nc(N)nc(N(c2ccccc2)c2ccccc2)n1	105	73*	103	99	155*[activator]	21	105*	0	97	63*	89	73*	74
Cc1cc(=O)oc2ccc(OC(C)C(=O)O)cc12 (stereo unspecified)	99	2	100	100	99	5	x	x	x	x	x	x	x
Cc1onc(-c2ccccc2)c1C(=O)OCC(=O)Nc1ccc2c(c1)OCO2	111	18	109	102	99	8	x	x	x	x	x	x	x
CCOC(=O)c1c(C)n(CC)c2ccc(OC(=O)c3ccc([N+](=O)[O-])cc3)cc12	102	5	100	100	x	9	x	1	95	95	95	95	103
NNC(=S)Nc1c(Br)cc(F)cc1Br	102	6	97	97	u	x	x	x	x	x	x	x	x
CCCc1cc(N2CCCC(C(=O)NCc3ccc4c(c3)OCO4)C2)n2ncnc2n1 (stereo unspecified)	x	x	x	108	x	48	x	0	98	100	99	98	100
COCC(=O)N(Cc1nc2sc(C)c(C)c2c(=O)[nH]1)C1CCCCC1	106	7	104	103	u	x	x	x	x	x	x	x	x
CCN(CC)CCNC(=O)c1ccccn1	101	8	106	103	99	12	x	x	x	x	x	x	x
COc1ccc(-n2c(SCC(=O)Nc3cc(C)on3)nc3c(c2=O)SCC3)cc1	122	5	355	166*[activator]	117	26	122*	0	99	92	97	99	100
C/C(=N/NC(=O)Cc1cccn1C)c1ccccc1	71	2	49	47*	46*	22	71*	0	101	94	102	100	92
CCOCCCNC(=O)c1c[nH]c2c(CC)cccc2c1=O	102	7	113	104	99	52	x	x	x	x	x	x	x
Cc1cc(C)c2c(=O)n(CC(=O)Nc3ccc(Cl)cc3)sc2n1	101	5	12*	67	u	x	101*	1	68*	108	15*	96	17*
O=S(=O)(NCC(Nc1ccc(Cl)cc1)c1ccccc1)c1ccccc1 (stereo unspecified)	100	3	103	101	101	7	x	x	x	x	x	x	x
COc1ccc(C(=O)N/C(=C\c2cn(C)c3ccccc23)C(=O)OCC(C)C)cc1	101	10	108	102	101	11	x	x	x	x	x	x	x
COc1ccccc1NC(=O)CCC(=O)N/N=C(/C)c1ccc(C)cc1	90	7	16*	80	93	13	90*	2	104	100	104	102	100
CC(C)OC(=O)C(C)Oc1ccc(C(=O)NCCc2ccccc2)cc1 (stereo unspecified)	118	41	124	104	112	48	x	x	x	x	x	x	x
CN(C)/C=N/c1cc(=O)n(C)c(=O)n1Cc1ccccc1	106	10	105	103	105	16	x	x	x	x	x	x	x
Cc1sc2cc3c(c(C(=O)c4ccccc4)[n+]2c1C)-c1cccc2cccc-3c12	108	5	100	99	110	8	x	x	x	x	x	x	x
COc1cc(C(=O)OCC#N)ccc1OCc1c(C)noc1C	104	9	100	100	u	x	x	x	x	x	x	x	x
CCN(CC)CCN1C(=O)C(O)=C(C(=O)c2cc3cccc(OC)c3o2)C1c1ccc(F)cc1 (stereo unspecified)	100	3	103	99	u	x	x	x	x	x	x	x	x
Cc1ccc(OC(=O)C23CC4CC(CC(C4)C2)C3)c(C)n1	119	111*	101	98	152*[activator]	10	119*	2	105	109	104	107	90
COc1ccc(-c2nnc(SCC(=O)c3[nH]c(C)c(C(C)=O)c3C)o2)cc1	175*[activator]	17	180*[activator]	112	126	9	x	0	98	96	94	90	103
Cc1cc(NC(=O)c2ccccc2-c2ccccc2)ccc1Br	108	15	226*[activator]	124	110	4	108*	0	102	102	99	101	91
COc1cccc(C(=O)NCCOc2cc(C)cc(C)c2)c1	91	3	56	81	98	7	x	-1	101	95	100	98	119
SMILES	RGS4-Gao reg	Avidin bead fluor	RGS16-Gao	RGS8-Gao reg	RGS7-Gao reg	GSH bead fluor	RGS4-Gao HTS	Avidin counter	RGS8-Gao single	RGS7-Gao single	RGS16-Gao single	RGS4-Gao single	RGS19-Gao single
O=C(c1cc(=O)[nH]c2ccccc12)N1CCN(c2ccccc2)CC1	96	6	106	98	u	x	x	x	x	x	x	x	x
COc1ccc(NC(=O)CSc2ccc(F)cc2)cc1S(=O)(=O)N1CCCCC1	104	3	102	103	106	8	x	x	x	x	x	x	x
CCOC(=O)N1CCC(n2c(SCC(=O)NCCc3ccc(S(N)(=O)=O)cc3)nc3ccccc3c2=O)CC1	101	10	100	101	100	12	x	x	x	x	x	x	x
CCCn1c(SCC(=O)Nc2ccccc2Oc2ccccc2)n[nH]c1=O	78	1	-28*	83	84	42	78*	1	103	102	100	100	112
CCN(CC)C(=O)c1sc(NC(=O)C(C)C)c(C#N)c1C	103	19	100	102	112	17	x	x	x	x	x	x	x
COc1ccc([N+](=O)[O-])cc1NC(=O)/C=C/C(=O)O	91	2	13*	66	92	10	91*	i	103	101	107	102	118
Cn1cccc1/C=C1\SC(=O)N(CC(=O)Nc2ccc(Cl)cc2)C1=O	102	x	98	98	100	14	x	x	x	x	x	x	x
CC(C)(C)NC(=O)NC(=O)COC(=O)c1cc[n+]([O-])cc1	126	207*	232	121	212*[activator]	22	126*	-1	100	96	101	99	103

High-throughput results as filed in PubChem.
